Here are results for 38 molecules from the supplement of paper PMC10720658.

Molecules are shown by their SMILES. ± gives the standard deviation of the averaged measurements.

The test system of the assay is AEK1 (Tb927.3.2440). Description: percent reduction in TR-FRET probe signal relative to DMSO control; higher = stronger displacement of ATP-site probe (binding). As to conditions: 1 µM; incubation time 1 h. For orientation: In TR-FRET formats the signal depends on donor and acceptor labels being close together.
Take `COc1cc(Nc2ncc(F)c(Nc3ccc4c(n3)N(COP(=O)(O)O)C(=O)C(C)(C)O4)n2)cc(OC)c1OC` [Fostamatinib (R788)]: the “percent reduction in TR-FRET probe signal” value (from here on “percent reduction”) was 31.3 ± 1.3%.

Consider `C=CC(=O)N1CCCC(n2c(=O)n(-c3ccc(Oc4ccccc4)cc3)c3c(N)ncnc32)C1` (stereo not drawn) [ONO-4059 analogue], for which the “percent reduction” value turned out to be 4.33 ± 16%.

For `CNC(=O)c1ccccc1Nc1nc(Nc2ccc(N3CCOCC3)cc2OC)ncc1Cl`, the “percent reduction” value was found to be 25.1 ± 15%.

With `CCS(=O)(=O)Nc1ccc2c(c1)/C(=C(/Nc1ccc(CN3CCCCC3)cc1)c1ccccc1)C(=O)N2` [Hesperadin], the “percent reduction” value came to 97.4 ± 5.1%.

As to `O=C(NC[C@H](O)CO)c1ccncc1Nc1ccc(I)cc1F`, the “percent reduction” value is 8.42 ± 5%.

Consider `COc1ccc2c(Oc3ccc(NC(=O)c4c(C)n(CC(C)(C)O)n(-c5ccccc5)c4=O)nc3)ccnc2c1`, for which the “percent reduction” value stood at 0.253 ± 6.4%.

As for `O=C(O)c1ccc(-c2c[nH]c3ncc(-c4ccccc4)cc23)cc1C1CCCC1`, the “percent reduction” value is -2.47 ± 9.6%.

In the case of `CN1CCC(COc2cnc(-c3cccc(Cn4nc(-c5cccc(C#N)c5)ccc4=O)c3)nc2)CC1`, the “percent reduction” value came out at 6 ± 15%.

Take `CC(C)(C)n1nc(-c2ccc(Cl)cc2)c2c(N)ncnc21`: the “percent reduction” value is -1.96 ± 9.6%.

On to `Cc1cc2c(F)c(Oc3ncnn4cc(OC[C@@H](C)O)c(C)c34)ccc2[nH]1`, for which the “percent reduction” value is 20.2 ± 15%.

With `CC(C)(C)c1ccc(S(=O)(=O)/C=C/C#N)cc1`, the “percent reduction” value was -17 ± 7.6%.

For `CN1CCN(C2CCN(C(=O)Nc3cc(Oc4ccc(NC(=O)C5(C(=O)Nc6ccc(F)cc6)CC5)c(F)c4)ccn3)CC2)CC1` [Golvatinib (E7050)], the “percent reduction” value was determined as 0.527 ± 8%.

`CNC(=O)Nc1ccc(-c2nc(N3CC4CCC(C3)O4)c3cnn(C4CCC5(CC4)OCCO5)c3n2)cc1`: the “percent reduction” value was -1.55 ± 9.3%.

`COc1cc2ncnc(Oc3ccc(CC(=O)Nc4cnn(C(C)C)c4)cc3)c2cc1OC`: the “percent reduction” value was 5.15 ± 13%.

Consider `CNC(=O)c1cc(Oc2ccc(NC(=O)Nc3cc(C(C)(C)C)nn3-c3ccc4ncccc4c3)c(F)c2)ccn1` [DCC-2036 (Rebastinib)], for which the “percent reduction” value was determined as 21.5 ± 15%.

As to `CC(C)(O)CC(=O)NCCn1ccc2ncnc(Nc3ccc(Oc4cccc(C(F)(F)F)c4)c(Cl)c3)c21`, the “percent reduction” value is -2.36 ± 7.6%.

As for `CN1CCN(S(=O)(=O)c2ccc(-c3cnc(N)c(C(=O)Nc4cccnc4)n3)cc2)CC1`, the “percent reduction” value was -4.29 ± 6.5%.

On to `CCc1cnn2c(NCc3ccc[n+]([O-])c3)cc(N3CCCC[C@H]3CCO)nc12`, for which the “percent reduction” value is -4.69 ± 4.1%.

For `Cc1ccc(NC(=O)c2cccc(C(C)(C)C#N)c2)cc1Nc1ccc2ncn(C)c(=O)c2c1`, the “percent reduction” value is -9.01 ± 3.1%.

`Cc1cc(N2CCOCC2)cc2[nH]c(-c3c(NC[C@@H](O)c4cccc(Cl)c4)cc[nH]c3=O)nc12`: the “percent reduction” value turned out to be 21.7 ± 13%.

As for `Cc1ccc(NC(=O)c2ccc(CN3CCN(C)CC3)cc2)cc1Nc1nc(-c2cccnc2)cs1` [Masitinib (AB1010)], the “percent reduction” value is -4.2 ± 7%.

On to `Nc1ccc(-c2ccc3ncc4ccc(=O)n(-c5cccc(C(F)(F)F)c5)c4c3c2)cn1` [Torin 2], for which the “percent reduction” value was 1.07 ± 4.9%.

On to `Cl.Cl.OC(c1cc(-c2ccc(Cl)cc2)nc2ccccc12)C1CCCCN1` (stereo not drawn) [Vacquinol-1], for which the “percent reduction” value was -5.59 ± 3.7%.

For `NC1(C(=O)N[C@@H](CCO)c2ccc(Cl)cc2)CCN(c2ncnc3[nH]ccc23)CC1`, the “percent reduction” value was 3.79 ± 1.4%.

With `CN1CCN(c2ccc(-c3ccncc3-c3cc(F)c(O)c(F)c3)cc2)CC1`, the “percent reduction” value is 1.75 ± 5.2%.

Consider `Cc1nc(NC(=O)N2CCC[C@H]2C(N)=O)sc1-c1ccnc(C(C)(C)C(F)(F)F)c1`, for which the “percent reduction” value stood at 0.68 ± 7.1%.

Take `CN1CCC(CNc2ccc3ncc(-c4cccc(OC(F)(F)F)c4)n3n2)CC1` [SGI-1776 free base]: the “percent reduction” value is 30 ± 15%.

Take `CS(=O)(=O)O.Cc1ccc(NC(=O)c2ccc(CN3CCN(C)CC3)cc2)cc1Nc1nccc(-c2cccnc2)n1` [Imatinib Mesylate (STI571)]: the “percent reduction” value is 7.01 ± 21%.

For the molecule `CCOc1cc(C(=O)N2CCC(N3CCN(C)CC3)CC2)ccc1Nc1ncc2c(n1)N(C1CCCC1)c1ccccc1C(=O)N2C`, the “percent reduction” value is -3.15 ± 9.5%.

For `C#Cc1cccc(Nc2ncnc3cc4c(cc23)OCCOCCOCCO4)c1` [Icotinib], the “percent reduction” value is -5.67 ± 19%.

`Cc1cc(Nc2cc(CN3CCOCC3)c3nc(C)c(Cc4ccc(Cl)cc4F)n3n2)n[nH]1`: the “percent reduction” value came to 49 ± 10%.

On to `O=C(/C=C/c1ccc(O)c(O)c1)c1ccc(O)cc1O` [Butein], for which the “percent reduction” value worked out at 4.05 ± 5.4%.

Take `CNc1nc(Nc2cnn([C@H]3CCN(C4COC4)C[C@@H]3F)c2Cl)ncc1C(F)(F)F`: the “percent reduction” value was found to be 9.94 ± 3.4%.

On to `C=CC(=O)Nc1cccc(Nc2nc(Nc3ccc(Oc4ccnc(C(=O)NC)c4)cc3)ncc2F)c1`, for which the “percent reduction” value is -4.93 ± 4.3%.

As for `N#Cc1c(NC(=O)c2cccc3ccccc23)sc2c1CCCC2` [JNK Inhibitor IX], the “percent reduction” value was -3.71 ± 5.5%.

Take `COc1cc(CCc2cc(NC(=O)c3ccc(N4C[C@@H](C)N[C@@H](C)C4)cc3)n[nH]2)cc(OC)c1`: the “percent reduction” value worked out at 2.07 ± 10%.

For the molecule `COc1cc2ncc(-c3ccccc3)nc2cc1OC` [Tyrphostin AG 1296], the “percent reduction” value was -3.11 ± 5.3%.

Take `CN(C)Cc1cccc(N/C(=C2\C(=O)Nc3cc(C(=O)N(C)C)ccc32)c2ccccc2)c1`: the “percent reduction” value is -0.927 ± 9.6%.
